Measurements as given in the supplement of paper PMC6555819.

What was measured:
Assay in all cases: PBM binding z-score (relative to random genomic background probes); higher = stronger binding; sequences stand for … in GC…GCGATTGACAGCGTAGAATGAAGG
[1] = tested on: RARb homodimer (NR concentration 270 nM)
How it was run: (§1)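 Binding z-scores take random background probes as their reference. They come from custom Agilent 4×180K protein-binding microarrays incubated 1 h with ligand-free nuclear receptor dimers, with antibodies against each partner (one per run) detecting binding. Scanned fluorescence was regression-normalized.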

[2] = tested on: RARg:RXRa (NR concentration 270 nM, RXRa partner concentration 90 nM)
How it was run: as §1

[3] = tested on: RARg homodimer (NR concentration 270 nM)
How it was run: as §1

[4] = tested on: RXRa DBDmut IVT, anti-RXR (DBD mutation: RXRa K156A/R161A, NR concentration 90 nM)
How it was run: as §1

[5] = tested on: RXRa homodimer (NR concentration 180 nM)
How it was run: as §1

[6] = tested on: THRa:RXRa (NR concentration 90 nM, RXRa partner concentration 90 nM)
How it was run: as §1

[7] = tested on: THRa homodimer (NR concentration 90 nM)
How it was run: as §1

[8] = tested on: VDR:RXRa (NR concentration 270 nM, RXRa partner concentration 90 nM)
How it was run: as §1

[9] = tested on: VDR homodimer (NR concentration 270 nM)
How it was run: as §1

CCTAGCAGGCCAGGGTCACTCACGCATTTCGCTT
PBM binding z-score [1]: 2.64
PBM binding z-score [2]: 2.79
PBM binding z-score [3]: 2.22
PBM binding z-score [4]: 0.414
PBM binding z-score [5]: 3.32
PBM binding z-score [6]: 2.63
PBM binding z-score [7]: 1.32
PBM binding z-score [8]: 2.3
PBM binding z-score [9]: 1.73

GCTAGTTGGTCAGTAAAGGGTCACACACCGGTCG
PBM binding z-score [1]: 4.43
PBM binding z-score [2]: 4.33
PBM binding z-score [3]: 3.73
PBM binding z-score [4]: 0.428
PBM binding z-score [5]: 3.78
PBM binding z-score [6]: 2.77
PBM binding z-score [7]: 0.995
PBM binding z-score [8]: 3.09
PBM binding z-score [9]: 1.74

CCGACTGGGGCAGAAAGGTTACCACACCATCCGG
PBM binding z-score [1]: 2.28
PBM binding z-score [2]: 1.77
PBM binding z-score [3]: 1.41
PBM binding z-score [4]: -0.654
PBM binding z-score [5]: 1.84
PBM binding z-score [6]: 1.01
PBM binding z-score [7]: -0.368
PBM binding z-score [8]: 1.15
PBM binding z-score [9]: -0.223

TCATATAAGTAAAAGGTGAAAGTCGGTGTGGTAA
PBM binding z-score [1]: 1.85
PBM binding z-score [2]: 1.3
PBM binding z-score [3]: 0.831
PBM binding z-score [4]: 1.85
PBM binding z-score [5]: 2.11
PBM binding z-score [6]: 1.46
PBM binding z-score [7]: 0.55
PBM binding z-score [8]: 1.24
PBM binding z-score [9]: 0.109

TCGAGTAGGTTACCAATGGGGCAGTCAGCTTTCT
PBM binding z-score [1]: 0.628
PBM binding z-score [2]: 1.29
PBM binding z-score [3]: 0.257
PBM binding z-score [4]: 0.0356
PBM binding z-score [5]: 0.404
PBM binding z-score [6]: -0.0981
PBM binding z-score [7]: -1.12
PBM binding z-score [8]: -0.0931
PBM binding z-score [9]: -1.05

GCACATAGGTAATACAAGGTGAAAGTCCGATTGT
PBM binding z-score [1]: 0.838
PBM binding z-score [2]: 0.572
PBM binding z-score [3]: 0.547
PBM binding z-score [4]: 0.115
PBM binding z-score [5]: 0.869
PBM binding z-score [6]: 4.19
PBM binding z-score [7]: 1.02
PBM binding z-score [8]: 0.394
PBM binding z-score [9]: -0.0736

ATATCTAGGTAAGACTCAGTTCAGTGAAGAACGC
PBM binding z-score [1]: 0.918
PBM binding z-score [2]: 0.275
PBM binding z-score [3]: 0.108
PBM binding z-score [4]: 0.525
PBM binding z-score [5]: 0.354
PBM binding z-score [6]: 0.631
PBM binding z-score [7]: 0.604
PBM binding z-score [8]: 0.941
PBM binding z-score [9]: 1.41

ATCTCTAGGTAACAAGTTCAGTGCAAGAGAGGAC
PBM binding z-score [1]: 1.96
PBM binding z-score [2]: 1.28
PBM binding z-score [3]: 1.46
PBM binding z-score [4]: 0.886
PBM binding z-score [5]: 0.703
PBM binding z-score [6]: 2.19
PBM binding z-score [7]: 1.03
PBM binding z-score [9]: 3.19

ACTAGTTGGTCAGCTGAGGTCAGACACAATTCGG
PBM binding z-score [1]: 3.88
PBM binding z-score [2]: 2.85
PBM binding z-score [3]: 3.57
PBM binding z-score [4]: 0.548
PBM binding z-score [5]: 2.51
PBM binding z-score [6]: 4.56
PBM binding z-score [7]: 3.42
PBM binding z-score [8]: 3.07
PBM binding z-score [9]: 1.76

GCGACTGGGGCAAAGCACGTTACCATAAGGTTGG
PBM binding z-score [1]: 0.0132
PBM binding z-score [2]: 0.0263
PBM binding z-score [3]: 0.422
PBM binding z-score [4]: -0.0988
PBM binding z-score [5]: 0.0282
PBM binding z-score [6]: -0.139
PBM binding z-score [7]: -0.582
PBM binding z-score [8]: -0.469
PBM binding z-score [9]: -0.524

TTACCAAGGTGAAAAGTCGTTGATGCACGCCTTG
PBM binding z-score [1]: 0.298
PBM binding z-score [2]: 0.676
PBM binding z-score [3]: 0.264
PBM binding z-score [4]: -0.185
PBM binding z-score [5]: 1.15
PBM binding z-score [6]: 1.37
PBM binding z-score [7]: 0.0466
PBM binding z-score [8]: 0.0875
PBM binding z-score [9]: -0.327

GGAACGAGGGCAATTTGATAGCAGAGTTTGATGG
PBM binding z-score [1]: 0.804
PBM binding z-score [2]: 1.04
PBM binding z-score [3]: 1.25
PBM binding z-score [4]: 1.74
PBM binding z-score [5]: 0.881
PBM binding z-score [6]: 0.709
PBM binding z-score [7]: -0.191
PBM binding z-score [8]: 0.368
PBM binding z-score [9]: 0.777

CCAGACAGGTGAGCAGGTAACTCAGCCTCGATTA
PBM binding z-score [1]: 0.399
PBM binding z-score [2]: 0.113
PBM binding z-score [3]: 0.308
PBM binding z-score [4]: -0.0126
PBM binding z-score [5]: -0.115
PBM binding z-score [6]: 0.218
PBM binding z-score [7]: 0.165
PBM binding z-score [8]: -0.287
PBM binding z-score [9]: -0.319

CCTTACGGGTCACGAGGTTATAGGACGACGAGCG
PBM binding z-score [1]: 3.83
PBM binding z-score [2]: 6.08
PBM binding z-score [3]: 5.52
PBM binding z-score [4]: 1.46
PBM binding z-score [5]: 7.19
PBM binding z-score [6]: 3.68
PBM binding z-score [7]: 1.02
PBM binding z-score [8]: 4.9
PBM binding z-score [9]: 1.85

CCTTAAGGGTCACTGACAGGTTATAGCATTTGGA
PBM binding z-score [1]: 4.71
PBM binding z-score [2]: 7.23
PBM binding z-score [3]: 6.91
PBM binding z-score [4]: 3.42
PBM binding z-score [5]: 6.82
PBM binding z-score [6]: 3.85
PBM binding z-score [7]: 0.468
PBM binding z-score [9]: 2.04

TAGCCTAGGTCAGTTCGGGCCAGTATACGCTATA
PBM binding z-score [1]: 2.51
PBM binding z-score [2]: 2.29
PBM binding z-score [3]: 3.3
PBM binding z-score [4]: 0.0401
PBM binding z-score [5]: 0.716
PBM binding z-score [6]: 4.04
PBM binding z-score [7]: 0.352
PBM binding z-score [9]: 0.242
